# E-sel TNF inh – TNF alpha driven E-selectin expression inhibition; 120,000 tested, 0.71% active; inhibition, % at 2 µM; AID 1246; HUVEC TNFa-induced E-selectin immunofluorescence, high content;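 active = inhibition above the batch mean plus 3 SD, and confirmed as a hit on visual image review, cut at about 43% in these data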;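 also: 0% = TNF-stimulated DMSO wells and 100% = unstimulated control wells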
# Phagocyt inh – inhibitors of macrophage phagocytosis; J774A.1 macrophage IgG-bead phagocytosis, imaging; inhibition, % at 5 µM; 110,000 tested, 0.07% active; AID 1029;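 active = inhibition above the mean of the plate negative controls plus 5 SD, cut at about 13% in these data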;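 also: phagocytic index as fraction of beads internalized from green versus red external bead signal; plate controls were DMSO negative control for no effect and cytochalasin-D positive control for full effect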
# F-actin modifier – modifiers of cytoskeleton assembly. HUVEC TNFa F-actin phalloidin imaging, high content. inhibition, % at 2 µM. 91,000 tested, 0.18% active;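 active = inhibition above the batch mean plus 3 SD and confirmed as a hit by visual image inspection, cut at about 30% in these data, passing the limit was not always enough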
# HUVEC tox TNFa – HUVEC cytotoxicity counter-screen, TNF alpha stimulated | 93,000 tested, 0.17% active | HUVEC TNFalpha-stimulated, Hoechst cell count, imaging | cell count reduction, % at 2 µM;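 active = cell count reduction exceeding the screen mean by over 5 SD, scaled to untreated wells per plate, cut at about 78% in these data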;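 also: cells counted after 24 h of TNF alpha exposure following the 1 h pretreatment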
# SDO1 yeast rescue – sdo1-depleted yeast growth rescue | S. cerevisiae sdo1-depleted JHY4D growth rescue, OD600 30 h; active compounds read high; pdr5 snq2 efflux-pump mutant strain | z-score at 10 µM | 140,000 tested, 0.21% active;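 active = z-score above 3 at both the 24 hr and the 30 hr optical density reads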;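 also: z-score against mean and SD of all compound wells on the same plate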
# VCAM1 TNFa inh – reduces TNF alpha induced VCAM1 expression in HUVEC; HUVEC TNFa-induced VCAM-1 immunofluorescence, high-content imaging; inhibition, % at 2 µM; 95,000 tested, 0.48% active; AID 802;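 active = inhibition above the batch mean plus 3 SD, with images confirmed as a hit by eye, cut at about 37% in these data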;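 also: 0% = TNF-stimulated DMSO wells and 100% = unstimulated control wells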
# sdo1 rescue conf – SDO1-depleted yeast growth rescue confirmation; OD recovery (concentration not given with the values); 440 tested, 44% active; AID 949; shares compounds with SDO1 yeast rescue; S. cerevisiae JHY4D (SDO1-depleted) growth rescue, OD600, 30 h; active compounds read high; efflux-deficient strain, SNQ2 and PDR5 mutated;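 active = yeast growth recovered at 30 hours, either rising with dose fitted slope above 0.001 or with average optical density gain above 0.07, some results past the limit were not filed as active; inactive = growth falling with dose or no effect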;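 also: gain in OD600 from 0 h to 30 h averaged across all seven doses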
# Starred values were filed as active, the others as inactive; x = not tested or not shown. Only some compounds are listed: those with a hit (about 1.2% of all), similar ones and a draw of the others.
SMILES,E-sel TNF inh,Phagocyt inh,F-actin modifier,HUVEC tox TNFa,SDO1 yeast rescue,VCAM1 TNFa inh,sdo1 rescue conf
COc1ccc(-n2cnnc2SCc2cnc(-c3ccccc3)s2)cc1,x,0,-29,10,3.1*,-1,0.082
O=C(NCCCn1ccnc1)C(=O)c1c[nH]c2ccccc12,0,x,x,x,x,x,x
Cc1ccc2nc(C(F)OC(F)(F)F)[nH]c2c1 (centres undefined),-10,7,11,0,12*,5,0.041
Cc1ccc2nc(C(O)C(O)c3nc4ccc(C)cc4[nH]3)[nH]c2c1 (centres undefined),9,-2,-7,-20,-0.6,14,x
COC(=O)C1=C(C)NC(C)=C(C(=O)OC)C1c1ccc(OC(=O)c2ccco2)cc1,-22,2,23,-26,10*,11,0.079*
COc1ccc(-c2c(C)sc(NC(=O)c3ccnn3C)c2C#N)cc1,13,-3,x,x,1.7,x,0.085*
CC(C)C(=O)Nc1ccc(S(=O)(=O)Nc2ccccn2)cc1,-20,x,x,x,x,x,x
CN(Cc1cccc(Cl)c1Cl)c1ccc(S(=O)(=O)N2CCCCC2)cc1[N+](=O)[O-],x,-12,x,x,-0.32,x,x
COc1ccc(CC(NC(C)=O)C(=O)NC2CCN(S(=O)(=O)c3ccccc3)CC2)cc1OC (centres undefined),-33,0,-25,-6,0.33,-3,x
Nc1nc(SCc2ccc(Cl)cc2Cl)nc2nc3c(cc12)CCCC3,x,-3,x,x,-0.86,x,x
Cc1cccnc1Nc1nc(-c2ccc(O)cc2O)cs1,2,-1,x,x,-2.4,x,x
O=C(CCCOc1ccc(Cl)cc1Cl)N/N=C/c1cccc([N+](=O)[O-])c1,11,2,x,x,1.3,x,0.059
COc1ccc(N2CCN(C(=O)CSc3nnc4c(C)cc5c(C)cc(C)cc5n34)CC2)cc1,-38,0,-22,3,-0.46,-2,x
N#CC1=C(N)Oc2cc(N)ccc2C1c1cccnc1 (centres undefined),-1,-3,x,x,0.87,x,x
CC(=O)CSc1nsc(SCC(C)=O)c1C#N,-32,x,1,-25,1.2,21,x
Cc1nc(Nc2ccc(S(N)(=O)=O)cc2)oc1C,x,-1,8,8,6.5*,14,0.05
COc1ccc(CNc2nc3c(c(=O)n(Cc4ccc(Br)cc4)c(=O)n3C)n2C)cc1,-13,2,-29,1,-0.01,-12,0.069
CCOC(=O)CSc1nc(C)cc(=O)[nH]1,8,2,-5,-9,0.3,-4,x
CCOC(=O)c1sc(NC(=O)CSc2nnnn2-c2ccc(C)c(C)c2)nc1C,25,-1,-5,16,1.5,-30,0.1*
COc1ccc(C2(CNC(=O)c3ccccc3[N+](=O)[O-])CCOCC2)cc1,-28,x,x,x,x,x,x
CCn1cc(C(=O)NNC(=O)c2ccc(Cl)cc2)c(=O)c2ccc(C)nc21,-60,x,x,x,x,x,x
O=C(COc1c(CO)cc(Br)cc1CO)NC1CCCc2ccccc21 (centres undefined),2,x,x,x,x,x,x
CCOc1cc(NC(=O)c2ccco2)c(OCC)cc1NC(=O)c1cc(OC)c(OC)c(OC)c1,-19,6,-5,-34,1.2,5,0.068
COc1ccc(CCN2C(=O)c3cccc4cccc(c34)C2=O)cc1OC,x,-2,14,-7,1.2,-7,0.094*
O=C(Nc1ccc(N=Nc2ccccc2)c(NC(=O)C2CCCO2)c1)C1CCCO1 (centres undefined),x,-4,x,x,-1.8,x,x
SMILES,E-sel TNF inh,Phagocyt inh,F-actin modifier,HUVEC tox TNFa,SDO1 yeast rescue,VCAM1 TNFa inh,sdo1 rescue conf
CC(=O)Nc1ccc(SCC(=O)N(CCC#N)c2cc(C)cc(C)c2)cc1,x,1,-6,-11,3.9*,5,0.084*
Nc1nc(-c2ccco2)c(-c2ccco2)s1,14,0,-24,14,13*,0,0.071*
CC(=O)Nc1sc2c(c1C#N)CCC(C)C2 (centres undefined),-10,x,x,x,x,x,x
CCOc1ccc(-c2nc(CSCC(=O)NCCN3CCOCC3)c(C)o2)cc1,-12,-5,x,x,2.4,x,0.043
O=C(O)/C=C\C(=O)NCc1cccnc1,-17,x,x,x,x,x,x
CN(C)CCNC(=O)c1coc(=O)c(Br)c1,x,1,9,-38,13*,7,0.053
Cc1ccc(CCNC(=O)C2CCCN(S(=O)(=O)c3c(C)noc3C)C2)cc1 (centres undefined),x,0,-11,9,0.59,19,x
S=C(Nc1cccc(Cl)c1Cl)N1CCC2(CC1)OCCO2,49,x,x,x,x,x,x
CCc1nnc(NC(=O)CSc2nc(-c3ccccc3)nc3ccccc23)s1,-21,-6,x,x,-0.1,x,x
O=C(CCN1C(=O)c2ccccc2C1=O)Nc1ccc2c(c1)OCCO2,-8,1,1,-9,1.7,-30,0.076*
O=C(Cc1cccs1)NNC(=S)NC(=O)c1ccccc1,x,0,x,x,-0.49,x,x
COc1ccccc1-c1cc(C(=O)NCCN2CCOCC2)no1,13,-4,-30,9,1.5,3,0.042
NC(=O)c1ccc(NC(=O)COC(=O)C2CC(=O)N(Cc3ccccc3)C2)cc1 (centres undefined),-18,x,x,x,x,x,x
CCCC1=Nc2cc(C(=O)NCCCOC(C)C)ccc2Sc2ccccc21,47,x,4,-5,-1,-6,x
Cc1ccc(C)c(OCCCC(=O)Nc2nccs2)c1,-6,0,5,-22,10*,6,0.087*
CNC(=O)c1cc2cc(OC)ccc2oc1=N,x,-1,x,x,12*,x,0.1*
COc1ccc(NC(=O)c2ccsc2NC(C)=O)cc1,15,x,x,x,x,x,x
Cc1cc(C)nc(SCC(=O)Nc2ncc(Cc3cccc(Cl)c3)s2)n1,13,-12,x,x,1.2,x,0.091*
CCCc1nc2ccccc2c(=O)n1N,4,-2,-17,13,3.6*,13,0.058
CC(C)c1ccc(NC(=O)C2CCCN(S(=O)(=O)c3cnc[nH]3)C2)cc1 (centres undefined),x,0,7,4,1.3,-6,0.048
COc1cc(CNCc2ccccn2)ccc1OCc1cccc(Cl)c1,x,x,6,-17,7.7*,8,0.072*
NC(=O)c1cc([N+](=O)[O-])ccc1NCCN1C(=O)c2ccccc2C1=O,-4,x,x,x,x,x,x
CCOC(=O)CSc1nnc(CNC(=O)c2cc(OCC)c(OCC)c(OCC)c2)n1C,0,-2,-9,-22,0.74,7,x
Cc1ccc(SCCC(=O)Nc2ccccc2C(=O)N2CCOCC2)cc1,x,1,x,x,4.1*,x,0.05
C=CCc1cc(/C=N/NC(=O)CSc2nnc(CCCc3ccc(OC)cc3)o2)cc(OC)c1O,-19,-1,-9,0,1.5,-8,0.087*
Cc1ccc2c(CC(=O)NNC(=O)c3ccccc3)coc2c1,5,-2,x,x,6.7*,x,0.084*
